# S1P4 ag – agonists of human S1P4 receptor. activation, % at 4.98 µM. S1P4-expressing cell line, agonist reporter assay. 220,000 tested, 0.35% active; in the data active = activation above about 11%;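 also: 0% = DMSO vehicle and 100% = reference agonist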
# Target sequence (O95977 whole entry, looked up): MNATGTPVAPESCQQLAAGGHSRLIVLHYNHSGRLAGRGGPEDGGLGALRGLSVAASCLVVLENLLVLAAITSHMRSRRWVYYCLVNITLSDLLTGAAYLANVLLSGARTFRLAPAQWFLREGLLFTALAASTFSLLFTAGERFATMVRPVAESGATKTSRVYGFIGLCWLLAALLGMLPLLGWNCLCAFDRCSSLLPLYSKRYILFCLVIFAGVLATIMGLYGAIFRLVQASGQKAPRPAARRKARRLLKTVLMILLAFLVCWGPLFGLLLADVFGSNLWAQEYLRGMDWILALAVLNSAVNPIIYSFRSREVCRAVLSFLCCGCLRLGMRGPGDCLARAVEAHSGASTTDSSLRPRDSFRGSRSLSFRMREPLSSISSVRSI
# S1P3 antag-1 – blocks the human S1P3 receptor. Q99500. CHO S1P3 NFAT-BLA reporter, FRET fluorescence, antagonist mode. inhibition, % at 4.98 µM. 170,000 tested, 0.27% active. AID 485;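 active = inhibition above the plate cutoff, the mean inhibition of test wells on that plate plus 3 SD, cut at about 28% in these data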;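 also: cells challenged with S1P at its EC80 of 0.8 µM; blue over green emission ratio from cleaved BLA substrate after 4 h stimulation; 0% = S1P-stimulated wells and 100% = unstimulated DMSO-only wells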
# S1P4 antagonist – antagonists of human S1P4 receptor; S1P4-expressing cells, antagonist mode, reporter read-out; 220,000 tested, 0.26% active; inhibition, % at 4.98 µM; in the data active = inhibition above about 29%;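 also: 0% = wells stimulated with agonist and 100% = vehicle wells without agonist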
# EP2 mod – modulators of human EP2 prostaglandin E2 receptor. induction, % at 25 µM. AID 940. EP2-expressing cells, cAMP HTRF FRET, PGE2 co-stimulation. P43116. 260,000 tested, 0.83% active;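 active = compounds whose cAMP rise, as percent of the full-agonist control response, exceeds 60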;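 also: rat C6 glioma line stably carrying human EP2 under a CMV promoter; the protocol text gives 20 µM as final concentration; 100% = response of wells given 1 µM PGE2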
# EP2 antag – inhibitors of human EP2 prostaglandin E2 receptor. P43116. C6 glioma cells expressing human EP2, cAMP TR-FRET; cells stimulated with saturating PGE2. inhibition, % at 25 µM. 260,000 tested, 0.52% active. AID 1422;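 active = percent inhibition above 40 after rounding to a whole number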;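 also: rat C6 glioma host cells with rolipram phosphodiesterase inhibitor present; the protocol text gives 20 µM as final concentration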
# S1P3 antag-2 – confirmation of human S1P3 receptor antagonists. shares compounds with S1P3 antag-1. CHO S1P3 NFAT-BLA reporter, FRET, antagonist mode. inhibition, % at 4.98 µM. 240 tested, 30% active. AID 1429;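 active = inhibition above the hit threshold that was computed for the earlier primary screen, cut at about 30% in these data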;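 also: 0% = S1P-stimulated wells and 100% = unstimulated DMSO-only wells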
# * marks the source's active call; other numbers are inactive results; / = no result given. Most compounds without a hit are left out; they make up all but 1.9% or so of the library.
SMILES,S1P4 ag,S1P3 antag-1,S1P4 antagonist,EP2 mod,EP2 antag,S1P3 antag-2
O=C(NC1(c2ccccc2)CCCC1)c1ccc(-n2cnnc2)cc1Cl,/,/,/,-30,6,/
COC(=O)[C@H](Cc1ccccc1)NC(=O)O[C@@H]1C(=O)c2cc(OC)ccc2O[C@H]1c1ccc(OC)c(Br)c1,0,9,-4,12,/,/
COc1ccc(-c2nc3ccccc3n2OC(C)C(=O)O)cc1 (centres undefined),0,-6,-16,8,6,/
COc1cccc(/C(O)=C2/C(=O)C(=O)N(CCCN3CCOCC3)C2c2cccs2)c1 (centres undefined),/,/,/,3,12,/
O=c1c(Cl)c(Nc2cccc(Cl)c2)cnn1-c1nc2ccccc2s1,1,-1,-11,-62,10,/
O=C(O)CCCCCCNC(=O)c1cccnc1,/,/,/,-7,12,/
CCCC(=O)Nc1nnc(-c2cccnc2)s1,/,/,/,-39,4,/
Cc1cc(S(=O)(=O)NCc2cccs2)ccc1-n1cnnn1,9,30*,-17,-8,7,-5
O=C(c1ccc2c(c1)OCCO2)N1CCn2c(nnc2C2CC2)C1,/,/,/,6,/,/
Cc1ccc2cc(/C=N/Nc3nc4ccccc4[nH]3)c(Cl)nc2c1,2,46*,1,-1,5,8
CCCCn1c(=O)[nH]c2nc3cc(N)ccc3nc2c1=O,2,11,-13,-16,9,/
COc1cc2c(cc1CN1CCC(O)(c3ccccc3F)CC1)CCC2,/,/,/,-69,9,/
CC(C)c1ccc(/C=C/C(=O)NCCC2=CCCCC2)cc1,-1,30*,-23,-50,2,-10
CCN(CC)S(=O)(=O)c1cccc(C(=O)NC(C)C(c2cccs2)N2CCCC2)c1 (centres undefined),-1,29*,-10,10,6,-7
Cc1[nH]c2ccccc2c1/C=N/Nc1ccc([N+](=O)[O-])cc1,-2,40*,-9,-4,10,28
COc1ccccc1CN(CCCn1ccnc1)CC1CCOC1 (centres undefined),/,/,/,-2,6,/
CC(NC(=O)C1(c2ccc(Cl)cc2)CCC1)c1nc(-c2cccnc2)n[nH]1 (centres undefined),/,/,/,-26,3,/
O=C(CCC1CCCC1)Nc1ccc([N+](=O)[O-])cn1,0,32*,0,-28,6,-2
O=C(N/N=C/c1cn(-c2ccccc2)nc1-c1cc2ccccc2o1)c1c[nH]c2ccccc12,-1,31*,16,-28,9,13
O=C(CN1CCCC(O)C1)N1c2ccccc2Sc2ccc(C(F)(F)F)cc21 (centres undefined),0,2,-5,15,6,/
C=CNc1ccccc1CC1(c2c[nH]c3ccccc23)C(=O)Nc2ccccc21 (centres undefined),/,/,/,-57,20,/
Cn1c(=O)c2[nH]c(CS(=O)(=O)Cc3nc4c([nH]3)c(=O)n(C)c(=O)n4C)nc2n(C)c1=O,/,/,/,34,50*,/
CC1CN(C)CCC1CCc1ccc(NC(=O)Cc2n[nH]c(=O)c3ccccc23)cc1 (centres undefined),/,/,/,-11,/,/
Fc1ccc(CNC(=S)Nc2cccc(Cl)c2)cc1,-2,28*,-1,-74,4,6
O=C1c2cccc3c(N4CCCCC4)ccc(c23)C(=O)N1c1ccccc1O,-2,48*,18,15,4,33*
SMILES,S1P4 ag,S1P3 antag-1,S1P4 antagonist,EP2 mod,EP2 antag,S1P3 antag-2
O=C(CCC1CCCC1)N1CCC(Cn2nc(-c3cccs3)ccc2=O)CC1,/,/,/,-62,/,/
O=NN(CCc1ccncc1)c1ccc(OCc2ccccc2)cc1,0,33*,9,-94,7,14
CCc1nnc2n1N=C(c1ccc(OC)cc1)CS2,0,/,-4,6,13,/
O=C(CN1C(=O)c2cccc3cccc1c23)Nc1cc(Cl)ccc1Cl,/,/,/,-2,6,/
CC(C)(C)C(=O)NC1CCN(CC(=O)Nc2ccc3c(c2)OCCO3)CC1,/,/,/,14,8,/
COC(=O)[C@H]1CCc2ccccc2N1C(=O)c1cccc(F)c1,/,/,/,17,/,/
CCOC(=O)C(=CNc1ccc(C(F)(F)F)cc1Cl)C(=O)OCC,2,1,-14,69*,6,/
COc1ccc(OC)c(C(=O)c2coc3ccc(OC(C)=O)cc23)c1,0,-4,-2,-7,14,/
CCCC[C@@H]1C[C@H]1[C@@H](NC(=O)c1cccs1)c1ccc(Cl)cc1,1,48*,9,-30,9,69*
COc1ccccc1NC(=O)c1ccc(NC(=O)COC(=O)C2CCCO2)cc1 (centres undefined),1,30*,-1,-17,-2,-10
COC(=O)/C(=C(/F)Sc1cc(C)c(O)c(C)c1)C(F)(F)F,3,/,-9,-20,99*,/
O=C(COC(=O)CCCOc1ccc(Cl)cc1Cl)Nc1cccc(Cl)c1,1,43*,-27,12,10,-26
Cc1cc2c(cc3c(=O)n(CC(=O)NC(C)c4ccccn4)nc(C)n32)o1 (centres undefined),/,/,/,-3,8,/
C=CCNc1nc(-c2ccc([N+](=O)[O-])cc2)cs1,0,29*,-9,-52,28,3
CCOC(=O)C1=C(C)N(C)C(C)=C(C(=O)OCC)C1c1ccc(Cl)cc1,0,21,-5,52,0,/
Cc1nn(-c2ccccc2)c(Cl)c1/C=N/NC(=O)c1ccc(CNc2ccccc2)o1,-3,28*,-8,12,4,19
CCOC(=O)c1ccccc1NC1c2ccccc2C(=O)N1c1ccc(C)cn1 (centres undefined),-1,-5,-2,52,6,/
Cc1ccc2nc(C)c3c(c2c1)COC3,1,30*,3,7,10,-3
Cn1c(-c2c(N)n(-c3ccccc3)c3nc4ccccc4nc23)nc2ccccc21,1,68*,20,-8,8,45*
CC(C(=O)Nc1cccc(Br)c1)c1ccc([N+](=O)[O-])cc1 (centres undefined),1,30*,-3,-63,10,21
Cc1nn(Cc2ccccc2)c(C)c1CN1CCc2c(nc(N3CCCC3)[nH]c2=O)C1,/,/,/,-16,/,/
O=C(CSc1nnc(-c2ccncc2)n1CCc1ccccc1)Nc1ccc(Br)cc1,/,/,/,-43,7,/
C/C(=N\Nc1ccc([N+](=O)[O-])cc1)c1cc2ccccc2o1,0,54*,15,-14,3,55*
O=C(O)c1ccc(-c2ccco2)n1Cc1ccccc1,-2,-15,-3,6,18,/
COc1ccc(CN(CC2CCC(C(=O)O)CC2)C(=S)Nc2cc(C)ccc2C)cc1 (centres undefined),1,33*,-15,12,8,-16
Cc1cc(OCC(C)C)ccc1/C(O)=C1/C(=O)C(=O)N(Cc2cccnc2)C1c1ccncc1 (centres undefined),1,/,-34,60,29,/
O=C(COC(=O)c1cccc(C(F)(F)F)c1)NCc1ccc(Cl)cc1,4,1,13,26,9,/
COc1ccc(C(=O)CSc2nc(C3CC3)nc3sc(C)c(C)c23)cc1,/,/,/,47,9,/
CCOC(=O)c1ccccc1NC(=O)Cc1ccccc1OC,1,/,-8,62*,0,/
O=C1N/C(=C\c2ccc(O)cc2)C(O)=C1C=NCc1ccccc1,0,29*,-7,-66,15,22

# Compound activity deposited in PubChem by several laboratories.
